In the test the test system is Falciformispora senegalensis CBS197.79. Description: growth relative to untreated control; higher = less inhibition, active = 20 or less. Particulars: 25 µM. The essentials: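 Viability readout used either MTS (2 h, 490 nm) or resazurin (600 nm). Before this, hyphal fragments of M. mycetomatis MM55 or F. senegalensis CBS197.79 in colourless RPMI 1640 with L-glutamine and MOPS (68–72% transmission at 660 nm) had been exposed in 96-well plates to compound at 100 or 25 µM for 7 days at 37 °C. Growth denotes metabolic activity relative to the untreated growth control, with a medium-plus-dye blank subtracted from both.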
As to `CCN1CCC(c2cc(C)c3nc(-c4cc5c(C)nc(C)cn5n4)cc(=O)n3c2)CC1`, the growth is 104% (inactive). Consider `CC(C)C[C@H](NC(=O)[C@H](Cc1ccccc1)NC(=O)c1cnccn1)B(O)O`, for which the growth is 103% (inactive). The same measure for `NC(=O)c1ncn([C@@H]2O[C@H](CO)[C@@H](O)[C@H]2O)n1`: 110% (inactive). The same measure for `CCN(CC)CCNc1nc(Nc2cccc(OC)c2)c2cnn(-c3ccccc3)c2n1`: 76.3% (inactive). Under `CS(=O)(=O)c1ccc(-c2cnn3c2NC(c2cccc(S(=O)(=O)C4CC4)c2)CC3)cc1` (stereo unspecified) stands 72.5% (inactive); under `COc1cccc2c1CCCC2CCCN1CCN(C2CCCCC2)CC1` (stereo unspecified), 101% (inactive).

Turning to `Cc1cccnc1-c1noc(-c2ccccc2)n1`, the growth was 99.3% (inactive). The same measure for `Cn1nc(C(=O)Nc2ccc(F)c(Cl)c2)c2c1-c1ccccc1S(=O)(=O)C2`: 99.8% (inactive); for `Nc1nc(S)c2[nH]cnc2n1`: 106% (inactive). For `CN(C)CCCN1C(=O)c2[nH]nc(-c3ccc(Cl)cc3O)c2C1c1ccc(Cl)cc1` (stereo unspecified), the growth is 83.3% (inactive). The same measure for `COc1ccc(-c2nn3c(-c4ccco4)nnc3s2)cc1OC`: 104% (inactive); for `C[C@@H]1CS/C(=N\NC(=O)C(=O)[C@@H](NC(=O)C2CCCCCC2)C2CCOCC2)N1C`: 95.5% (inactive). Under `O=C(Nc1ncccc1O)c1ccc(S(=O)(=O)NCCc2cccs2)cc1` stands 88.7% (inactive); under `C[C@@H](c1nc(-c2ccc(C#N)cc2)cs1)[C@](O)(Cn1cncn1)c1ccc(F)cc1F`, 49.9% (inactive); under `CCSc1ccc2c(c1)N(CCCN1CCN(C)CC1)c1ccccc1S2`, 7.2% (active). Under `Cc1cccnc1Nc1cn2cc(-c3cccc(OCC(F)(F)F)n3)ccc2n1` stands 96.5% (inactive). In the case of `Cc1cc2c(cc1Cl)N(C(=O)Nc1cc(F)cc(-c3cncnc3)c1)CC2`, the growth is 87% (inactive). Under `Cc1cccnc1Nc1cn2cc(-c3ccnc(OC(C)C)n3)ccc2n1` stands 101% (inactive); under `C[C@H](NC(=O)c1cc2c(F)cccc2[nH]1)c1ccccc1`, 84.1% (inactive). The same measure for `CCOC(=O)NCCOc1cnn(Cc2ccccc2)c(=O)c1`: 91.1% (inactive); for `CC(C)(C)[S@@](=O)N1Cc2cc(C(=O)NCCc3ccncc3)nc(-c3cccc(-c4ccccc4)c3)c2[C@H]1CCO`: 82.6% (inactive).

As to `CN(C)CCCN1c2ccccc2Sc2ccc(Cl)cc21`, the growth was 22.7% (inactive). As for `CC(C)Nc1ncc2nc(Nc3cc(F)cc(Cl)c3)n(C3CCNCC3)c2n1`, the growth was 101% (inactive). Under `Oc1ccccc1CCNC1CCc2ccc(F)cc21` (stereo unspecified) stands 107% (inactive); under `Nc1nc(NC2CC2)c2ncn([C@H]3C=C[C@@H](CO)C3)c2n1`, 94.3% (inactive); under `CCCCc1nc(Cl)c(CO)n1Cc1ccc(-c2ccccc2-c2nn[nH]n2)cc1`, 105% (inactive). The same measure for `C[C@H]1c2cccc(O)c2C(=O)C2=C(O)[C@]3(O)C(O)=C(C(N)=O)C(=O)[C@@H](N(C)C)[C@@H]3[C@@H](O)[C@@H]21`: 108% (inactive); for `CCC(CC)COC(=O)[C@H](C)NP(=O)(OC[C@H]1O[C@@](C#N)(c2ccc3c(N)ncnn23)[C@H](O)[C@@H]1O)Oc1ccccc1` (stereo partly specified): 109% (inactive); for `COC(=O)N[C@H](C(=O)N1CCC[C@H]1c1ncc(-c2ccc(-c3ccc(-c4cnc([C@@H]5CCCN5C(=O)[C@@H](NC(=O)OC)C(C)C)[nH]4)cc3)cc2)[nH]1)C(C)C`: 114% (inactive). Under `CC(C)CC(NCCc1ccccc1O)c1ccccn1` (stereo unspecified) stands 99.8% (inactive). In the case of `CC(C)(C)c1nc(-c2cccc(NS(=O)(=O)c3c(F)cccc3F)c2F)c(-c2ccnc(N)n2)s1`, the growth is 101% (inactive).

For the compound `COc1ccc2c(O[C@@H]3C[C@H]4C(=O)N[C@]5(C(=O)NS(=O)(=O)C6CC6)C[C@H]5/C=C\CCCCN(C)C(=O)[C@@H]4C3)cc(-c3nc(C(C)C)cs3)nc2c1C`, the growth is 103% (inactive). In the case of `CC[C@@H]([C@H](C)O)n1ncn(-c2ccc(N3CCN(c4ccc(OC[C@@H]5CO[C@@](Cn6cncn6)(c6ccc(F)cc6F)C5)cc4)CC3)cc2)c1=O`, the growth is 25.2% (inactive). Under `CCN1C(=O)N(CCC(C)C)C2(CCN(Cc3cc(O)cc(Cl)c3)CC2)C1=O` stands 91% (inactive). Under `O=S(=O)(NCC1(O)CCOc2ccccc21)c1ccccc1F` (stereo unspecified) stands 85.9% (inactive). On to `CC[C@H](C)[C@H]1O[C@]2(CC[C@@H]1C)C[C@@H]1C[C@@H](C/C=C(\C)[C@@H](O[C@H]3C[C@H](OC)[C@@H](O[C@H]4C[C@H](OC)[C@@H](O)[C@H](C)O4)[C@H](C)O3)[C@@H](C)/C=C/C=C3\CO[C@@H]4[C@H](O)C(C)=C[C@@H](C(=O)O1)[C@]34O)O2`, for which the growth is 93.9% (inactive).

These data come from the supplement of paper PMC11172423.
